Some test systems named below: DU-145 prostate; K-562 leukemia; MALME-3M melanoma; MDA-MB-231 breast; RXF 393 renal; SF-268 CNS; SF-295 CNS; SF-539 CNS; UACC-257 melanoma; M14 melanoma; HCT-15 colon; HT29 colon; SNB-75 CNS; SNB-19 CNS; U251 CNS; PC-3 prostate; SK-MEL-5 melanoma; UACC-62 melanoma; LOX IMVI melanoma; SK-MEL-28 melanoma.
Holding throughout (assay): NCI-60 one-dose screen, 48 h (100 = growth as untreated, 0 = no growth, -100 = all killed)
Common to all, as to settings: 10 µM unless noted

Compounds without any hit were thinned out: in the full panel of roughly 83,000, 20% have a hit.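 Results are percent growth after 48 hours of single-concentration exposure. 100 means growth as in untreated cells, lower positive values show inhibition; negative values down to -100 show cell death.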 A number with no mark means an inactive call. Activity calls are given as the source filed them. The calls were made as follows: active = growth percent below 10; inactive = the rest.

`Cc1sc2nc(NCCc3c[nH]c4ccc(Cl)cc34)[nH]c(=O)c2c1C`: the growth in the assay with DU-145 prostate is 62.2%; in the assay with K-562 leukemia it was 22.3%; in the assay with MALME-3M melanoma, 60.2%; in the assay with MDA-MB-231 breast, 31.1%; in the assay with RXF 393 renal, 7.63% (active); in the assay on SF-268 CNS it was 15.5%. Moreover, the growth with SF-295 CNS was 50.7%; with SF-539 CNS, 40.1%; with UACC-257 melanoma it was 32.6%; in the assay with M14 melanoma, 26.5%; with HCT-15 colon, 7.96% (active); with HT29 colon it was 19.6%. Besides, the growth in the assay with SNB-75 CNS is 23.5%; with SNB-19 CNS, 63.8%; in the assay on U251 CNS it was 32.3%; in the assay with PC-3 prostate, 29.2%; with SK-MEL-5 melanoma, 50.4%; in the assay with UACC-62 melanoma it was 42.3%. Also, the growth with LOX IMVI melanoma was 26.5%; in the assay on SK-MEL-28 melanoma it was 70.1%.

With `CN(C)c1ccc(C(=O)OCCCCCCl)cc1`, the growth in the assay on DU-145 prostate is 96.4%; in the assay with K-562 leukemia, 106%; in the assay on MALME-3M melanoma, 89%; in the assay on MDA-MB-231 breast, 87.4%; in the assay with RXF 393 renal, 102%; in the assay on SF-268 CNS, 94%. Besides, the growth in the assay with SF-295 CNS is 98.9%; in the assay with SF-539 CNS, 96.1%; in the assay with UACC-257 melanoma, 109%; with M14 melanoma it was 95.3%; with HCT-15 colon, 100%; with HT29 colon, 99.1%. The growth in the assay on SNB-75 CNS was 78.4%; in the assay with SNB-19 CNS it was 95.6%; in the assay on U251 CNS, 99.7%; in the assay on PC-3 prostate it was 87.1%; in the assay on SK-MEL-5 melanoma it was 98.5%; in the assay on UACC-62 melanoma, 94.5%. Also, the growth was 102% in the assay on LOX IMVI melanoma and 103% with SK-MEL-28 melanoma.

For the compound `CCCCCCCC[C@@H]1N[C@@H](C(=O)OC)Cc2c1[nH]c1ccccc21`, the growth in the assay with DU-145 prostate was 106%; in the assay on K-562 leukemia it was 88.4%; in the assay on MALME-3M melanoma it was 83%; in the assay on MDA-MB-231 breast, 96.2%; with RXF 393 renal, 96.6%; in the assay on SF-268 CNS, 97.3%. Moreover, the growth was 102% with SF-295 CNS; 93.7% in the assay with SF-539 CNS; 101% in the assay with UACC-257 melanoma; 102% with M14 melanoma; 94.2% in the assay with HCT-15 colon; 111% with HT29 colon. Further, the growth in the assay on SNB-75 CNS is 81.6%; with SNB-19 CNS, 96.6%; in the assay with U251 CNS, 91.5%; with PC-3 prostate it was 94.6%; with SK-MEL-5 melanoma it was 97.3%; in the assay on UACC-62 melanoma, 69.1%. The growth with LOX IMVI melanoma was 93.1%; in the assay with SK-MEL-28 melanoma, 94.2%.

With `O=C(NCCNc1nccc(Nc2ccc(S(=O)(=O)Nc3ccccn3)cc2)n1)c1cccc([N+](=O)[O-])c1`, the growth in the assay with DU-145 prostate was 109%; in the assay on K-562 leukemia it was 92.9%; in the assay with MALME-3M melanoma it was 108%; with MDA-MB-231 breast, 118%; in the assay with RXF 393 renal, 108%; with SF-268 CNS, 104%. The growth with SF-295 CNS was 103%; with SF-539 CNS it was 102%; with UACC-257 melanoma, 95.3%; in the assay on M14 melanoma, 101%; in the assay with HCT-15 colon it was 105%; in the assay with HT29 colon, 90.6%. The growth was 93.5% in the assay on SNB-75 CNS; 112% in the assay with SNB-19 CNS; 97.6% in the assay on U251 CNS; 94.2% with PC-3 prostate; 103% in the assay on SK-MEL-5 melanoma; 100% in the assay with UACC-62 melanoma. The growth in the assay with LOX IMVI melanoma is 101%; in the assay on SK-MEL-28 melanoma it was 107%.

With `CC1=C2[C@@H](CC1)[C@]1(C)O[C@@](C(C)C)(C[C@H]1OC(=O)[C@H](C)O)[C@H]2OC(=O)/C=C/c1ccccc1`, the growth in the assay on DU-145 prostate was 105%; with K-562 leukemia, 68.7%; with MALME-3M melanoma it was 101%; in the assay on MDA-MB-231 breast, 83.1%; in the assay with RXF 393 renal, 30.8%; with SF-268 CNS, 41%. Moreover, the growth with SF-295 CNS was 78.7%; in the assay with SF-539 CNS, 96.8%; in the assay on UACC-257 melanoma, 90.5%; with M14 melanoma, 87.2%; in the assay with HCT-15 colon, 83.6%; in the assay on HT29 colon it was 82.8%. In addition, the growth with SNB-75 CNS was 66.4%; in the assay on SNB-19 CNS it was 85.1%; in the assay with U251 CNS it was 79%; with PC-3 prostate it was 58.3%; in the assay with SK-MEL-5 melanoma it was 90.3%; in the assay with UACC-62 melanoma it was 66%. The figures for the growth in the assay with LOX IMVI melanoma and with SK-MEL-28 melanoma were 84.6% and 108%, respectively.

Turning to `N#Cc1c(-c2ccccc2)cc(-c2ccccc2)n(CCCC(=O)Nc2ccccc2N)c1=O`, the growth is 87.4% with DU-145 prostate; 20.2% with K-562 leukemia; 47.4% in the assay on MALME-3M melanoma; 69.9% in the assay with MDA-MB-231 breast; 55.8% in the assay on RXF 393 renal; 59.5% with SF-268 CNS. In addition, the growth was 35.1% in the assay on SF-295 CNS; 52.5% in the assay on SF-539 CNS; 78.2% in the assay with UACC-257 melanoma; 39.8% with M14 melanoma; 28.1% in the assay on HCT-15 colon; 49.5% with HT29 colon. The growth was -9.01% (active) in the assay with SNB-75 CNS; 62.2% with SNB-19 CNS; 56.7% with U251 CNS; 67.4% with PC-3 prostate; 48.4% in the assay with SK-MEL-5 melanoma; 34.2% in the assay on UACC-62 melanoma. Further, the growth was 48% in the assay on LOX IMVI melanoma and 65.9% in the assay with SK-MEL-28 melanoma.

As to `O=[N+]([O-])c1ccc(O)cc1Br`, the growth in the assay on DU-145 prostate was 103%; with K-562 leukemia it was 93%; with MALME-3M melanoma, 102%; with MDA-MB-231 breast, 95.4%; with RXF 393 renal, 107%; in the assay with SF-268 CNS it was 99.6%. The growth with SF-295 CNS was 89.4%; with SF-539 CNS it was 91.6%; with UACC-257 melanoma, 108%; with M14 melanoma, 96.2%; with HCT-15 colon, 101%; with HT29 colon, 92.6%. Also, the growth in the assay with SNB-75 CNS is 92.7%; with SNB-19 CNS, 98.6%; with U251 CNS it was 103%; with PC-3 prostate it was 88.8%; in the assay on SK-MEL-5 melanoma, 93.3%; in the assay with UACC-62 melanoma, 105%. Also, the growth in the assay with LOX IMVI melanoma is 95.4%; with SK-MEL-28 melanoma, 109%.

Regarding `Cc1cc(N2CCCCC2)cc(C)c1-c1csc(NC(=O)c2ccncc2)n1`, the growth in the assay with DU-145 prostate is 77%; in the assay with K-562 leukemia, 22.1%; with MALME-3M melanoma it was 59.7%; in the assay on MDA-MB-231 breast, 54.5%; in the assay on RXF 393 renal, 77.6%; in the assay on SF-268 CNS, 60%. Also, the growth with SF-295 CNS was 22.5%; with SF-539 CNS, 81.1%; with UACC-257 melanoma it was 33.2%; with M14 melanoma it was 57.8%; in the assay with HCT-15 colon, 80.5%; in the assay on HT29 colon, 69%. Further, the growth in the assay on SNB-75 CNS is 55.7%; in the assay with SNB-19 CNS, 59.8%; in the assay with U251 CNS, 63%; with PC-3 prostate, 48.1%; in the assay with SK-MEL-5 melanoma, -8.97% (active); with UACC-62 melanoma it was 45.1%. The values for the growth with LOX IMVI melanoma and with SK-MEL-28 melanoma were 47.1% and 64.9%, respectively.

For the origin of these results see PubChem BioAssay (NCI).
